Compound activity from PubChem.
Most compounds without a hit are left out; they make up all but 3.5% or so of the library.
TEAD-YAP block: TEAD-YAP interaction inhibition | HEK-TIYL cells, TEAD-Gal4/YAP UAS-luciferase luminescence | inhibition, % at 9.12 µM | actives 1.4% (n = 640,000) | AID 1259422; in the data active = inhibition above about 32%;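 note: 0% = median of test compound wells and 100% = reference inhibitor wells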
FBW7 act: activators of human E3 ligase FBW7 | AlphaScreen FBW7–phospho-cyclin E peptide binding, activator screen | AID 1259310 | actives 0.13% (n = 650,000) | normalized activity (activation), % at 26.1 µM | Q969H0; in the data active = normalized activity above about 1.9%;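 note: purified mutant Fbw7 with reduced substrate affinity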
MITF inh: inhibitors of human MITF; O75030; AlphaScreen MITF homodimerization, bead proximity signal; inhibition, % at 2.6 µM; actives 0.91% (n = 650,000); in the data active = inhibition above about 50%;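 note: 0% = vehicle wells with protein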
GPR151 ag: activates the human receptor GPR151. Q8TDV0. actives 1% (n = 650,000). PathHunter beta-arrestin GPR151 cells, luminescence. activation, % at 11.2 µM; in the data active = activation above about 4.9%;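 note: 0% = median of compound wells and 100% = cells with positive control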
Target sequence (Q8TDV0 whole entry, looked up): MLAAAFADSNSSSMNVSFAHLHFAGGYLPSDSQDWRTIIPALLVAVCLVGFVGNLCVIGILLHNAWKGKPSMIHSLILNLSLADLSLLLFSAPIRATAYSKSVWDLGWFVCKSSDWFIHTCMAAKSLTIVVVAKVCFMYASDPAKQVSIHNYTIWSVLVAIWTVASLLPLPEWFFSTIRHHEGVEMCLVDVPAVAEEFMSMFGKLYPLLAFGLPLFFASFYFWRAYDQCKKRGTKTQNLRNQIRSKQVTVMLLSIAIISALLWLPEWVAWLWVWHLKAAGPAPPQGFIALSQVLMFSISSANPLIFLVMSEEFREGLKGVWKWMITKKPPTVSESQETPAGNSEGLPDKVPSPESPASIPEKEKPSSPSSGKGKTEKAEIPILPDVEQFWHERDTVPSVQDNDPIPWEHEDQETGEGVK
* marks the source's active call; other numbers are inactive results; ! = not confirmed by another sample.

SMILES	TEAD-YAP block	FBW7 act	MITF inh	GPR151 ag
COc1ccc(S(=O)(=O)Nc2cccc(N(C)S(C)(=O)=O)c2)c(Cl)c1Cl	9.0	-0.2	4.6	-1.5
Cc1ccc(N=Cc2nc(-c3cccc4ccccc34)oc2O)c(Br)c1	1.4	0.1	0.0	-0.5
OCC1CCCN1c1nc(Nc2ccc3c(c2)OCO3)c2ncn(-c3ccsc3)c2n1 (stereo unspecified)	34.3*	-0.1	22.1	-1.6
O=C(CSc1nc(-c2ccccc2)ns1)N1CCCCCC1	39.5*	-0.1	8.8	-1.5
Oc1c(C(Nc2ccccn2)c2ccc(F)cc2)ccc2cccnc12 (stereo unspecified)	69.9*	-1.9	8.9	0.3
CN(Cc1ccccc1)C1(O)C(=O)Nc2ccc(Cl)cc21 (stereo unspecified)	2.2	0.0	7.5	2.1
O=C(CN1CCc2nc(N3CCCC3)[nH]c(=O)c2C1)Nc1nccs1	0.2	0.1	6.0	-1.8
O=C(N/C(=C/c1ccc([N+](=O)[O-])o1)C(=O)N1CCOCC1)c1ccccc1	-6.7	0.0	-18.2	-1.2
CC(/C=C1\N=C(c2ccc(I)cc2)OC1=O)=C\c1ccc2c(c1)OCO2	4.3	0.0	9.4	1.2
COC(=O)c1c(NC(=O)c2ccc(S(=O)(=O)N(C)C)cc2)sc2c1CC(C)(C)NC2(C)C	11.4	-0.1	-5.1	1.4
O=C(Cc1c(O)c2ccccc2[nH]c1=O)NCCO	3.1	-0.1	-1.8	0.5
Cc1ccccc1-n1c(SCC(=O)Nc2ccc(C(F)(F)F)cc2)nc2[nH]ncc2c1=O	37.1*	0.7	5.1	0.8
COc1cc(Nc2ccnc(-c3ccc(C(N)=O)cc3)n2)cc(OC)c1OC	50.9*	0.0	13.8	-2.0
O=C(Nc1onc2c1CCCC2)c1ccc2c(c1)OCO2	64.7*	0.0	6.3	-9.0
O=C(NN1C(=O)CCC1=O)c1ccccc1O	47.0*	-0.1	-17.2	3.3
COC(=O)C/C=N/N=C1/NC(=O)/C(=C/C(=O)O)S1	9.2	-0.2	56.6*	0.8
COc1ccc2nc(C)cc(Nc3ccc(Oc4ccc(Cl)cc4)c(Cl)c3)c2c1	44.3*	-0.1	0.0	0.4
Cc1cccc(N2C(=O)NC(=O)/C(=C/c3ccc(I)o3)C2=O)c1	-2.8	-0.4	58.4*	-1.5
O=C(Oc1ccc(N2C(=O)C=CC2=O)cc1)c1cccc2ccccc12	10.2	1.9*	14.5	-0.5
O=C(Cc1ccccc1)N1CCC(C(=O)N2CCN(c3ccccc3)CC2)CC1	3.7	0.3	0.0	-1.8
Cc1c(C(=O)Nc2cccc(C(F)(F)F)c2)sc2ncn(CC(=O)N3CCCC3)c(=O)c12	5.9	0.2	36.0	0.0
O=C(Nc1ccc(N2CCCC2=O)cc1)c1ccco1	59.2*	-0.2	-16.2	-8.9
COc1cccc(N2C(=O)/C(=C/C=C/c3ccco3)C(=O)NC2=S)c1	5.6	0.5	56.9*	-1.8
CC(C)N(CCNc1nc(Nc2cccnc2)nc2c1ncn2-c1ccsc1)C(C)C	35.0*	-0.3	-4.7	1.3
COc1cccc(C(=O)Nn2c(=S)[nH]c3ccccc3c2=O)c1	40.1*	0.1	-13.6	-0.1
SMILES	TEAD-YAP block	FBW7 act	MITF inh	GPR151 ag
Cc1ccc(NC(=O)c2cc(F)ccc2[N+](=O)[O-])cc1	51.8*	-0.1	0.2	-0.5
Cc1nn(C)c(C)c1-c1cc(NC2CC2)ncn1	4.2	-0.1	9.5	-0.1
Cc1nc2c(c(N3CCOCC3)n1)CN(S(C)(=O)=O)CC2	2.1	0.2	8.9	-0.6
CCC(C)(C)NC(=O)C1CCN(S(=O)(=O)c2ccc(C)cc2)CC1	73.5*	-0.1	-2.2	0.9
COc1ccccc1C(=O)Nc1cc(C(=O)c2ccccc2)ccc1N1CCOCC1	14.4	0.1	15.1	-1.7
CC(C)N(CCNc1nc(Nc2cnccn2)nc2c1ncn2-c1ccsc1)C(C)C	38.7*	0.1	4.3	-0.9
CCS(=O)(=O)N1CCC(c2nc3c(nnn3Cc3ccc(F)cc3)c(=O)[nH]2)CC1	3.9	0.1	-7.0	-1.4
COc1cccc(C(=O)Nc2ccccc2C(=O)Nc2ccccc2OC)c1	42.5*	0.1	0.3	0.8
CCN(CC)C1=CC(=[N+]2CCCC2)CC(C)(C)C1	60.1*	0.1	9.6	1.3
COc1cccc(-c2nnc(SCC#N)n2C)c1	2.0	0.1	16.7	-1.0
COc1ccc(CCNc2cc(C)nc(Oc3ccccc3)n2)cc1	34.5*	0.1	19.1	3.1
CCN(CC)C(=O)C1CCCN(c2nc(Nc3ccc(Oc4ccccc4)cc3)c3ncn(C4CCCCC4)c3n2)C1 (stereo unspecified)	5.3	5.4*	11.4	-0.1
O=S(=O)(NCc1ccc(F)cc1)c1ccccc1C(F)(F)F	6.0	-0.1	-7.5	4.5
COc1cc(OC)c(/C=C2/C(=O)NC(=O)N(C3CCCCC3)C2=O)c(OC)c1	7.2	-0.1	2.5	2.4
O=C(CN1C(=O)C2C3C=CC(C3)C2C1=O)NCc1ccccc1 (stereo unspecified)	1.7	0.3	9.3	-0.5
COc1ccc(/C=N/Nc2ncccc2[N+](=O)[O-])c(OC)c1	69.3*	-0.7	12.9	-9.1
O=C(Nc1ccc(F)c(F)c1)c1ccc(F)c(S(=O)(=O)NCc2ccco2)c1	38.2*	0.5	3.4	-0.1
O=C(N/N=C/c1ccccc1O)/C(=C\c1cccs1)NC(=O)c1ccccc1	13.9	0.0	-41.9	1.2
COc1ccc(C2Nc3ccc(C(=O)c4ccccc4)cc3NC3=C2C(=O)CCC3)cc1 (stereo unspecified)	39.0*	-0.1	4.5	0.2
CC1=C(C(=O)OC(C)C)C(c2cccc(Oc3ccccc3)c2)C(C(=O)OC(C)C)=C(C)N1	7.0	-0.1	-5.7	-0.6
OCCCNc1ccc2ncc(-c3cccc(Cl)c3)n2n1	53.1*	-0.5	0.2	0.2
COCCCNC(=O)CN(c1ccccc1C)S(C)(=O)=O	11.5	0.6	4.7	-0.8
COc1cccc(/C=N/NC(=S)Nc2cccc(C(=O)O)c2)c1O	60.5*	-0.1	111.7*	-9.0
COC(=O)C1=C(O)C(C(=O)OC)C(c2ccc(C)cc2)C(C#N)(C#N)C1c1ccc(F)cc1 (stereo unspecified)	8.9	0.0	7.8	1.6
COc1cc(-c2ncnn2-c2sc3c(c2C#N)CCCCC3)ccc1O	79.0*	-0.3	-12.3	0.5
SMILES	TEAD-YAP block	FBW7 act	MITF inh	GPR151 ag
CCC(=O)NC(c1ccc([N+](=O)[O-])cc1)c1ccc2cccnc2c1O (stereo unspecified)	85.0*	-0.2	-18.9	0.2
CCC(C(=O)Nc1ccc(F)cc1F)n1c2ccccc2c2nc(=O)cc(C)n21 (stereo unspecified)	-5.1	0.1	-10.0	-0.7
CC(=O)Nc1ccc(Nc2nc(-c3ccc(C(=O)NC4CC4)cc3)nc3c2ncn3-c2ccccc2)cc1	48.2*	0.1	1.3	2.0
Cc1cccc(CN(CCN(C)C)C(=O)c2nc3ccc(-c4cn[nH]c4)cc3s2)c1	-13.5	-0.2	23.0	-1.7
NC(=O)C1CCCN1c1nc(-c2cccs2)nc2ccccc12 (stereo unspecified)	3.1	0.0	-6.9	-0.1
CC(=O)OCCNc1cc(N2CCCCC2)c2noc3c2c1C(=O)c1ccccc1-3	20.4	-0.7	57.0*	1.1
COc1ccc(Br)cc1/C=C1\C(=O)ON=C1C	-4.6	0.1	64.7*	-1.0
CCOc1ccc(NS(=O)(=O)c2ccc(OC)c([N+](=O)[O-])c2)cc1	14.6	-0.2	5.2	1.6
O=C(NNC(=S)NC(=O)C(c1ccccc1)c1ccccc1)c1ccccc1O	85.6*	-1.8	23.5	0.3
COCCNC(=O)CCNS(=O)(=O)c1ccc(Br)cc1	6.2	-0.1	-10.6	0.1
